This note sets out measurements from PubChem BioAssay (NCATS).

Inconclusive results are not listed. Values without a mark were called inactive. Activity calls are given as the source filed them. Calls come from the whole dose curve; tested in HEK293 reporter line.
% is set by controls: 0 for no effect and ±100 for the full control effect; potency is the fitted concentration of half-maximal effect.

The first assay in a line: qHTS for Inhibitors of the Functional Ribonucleoprotein Complex (vRNP) of Lassa (LASV) Arenavirus: LASV Primary Screen - GLuc reporter signal (AID 1347082). Note: nearly all actives have a fitted effect of over 60% in size. The conditions noted are these: LASV minigenome vRNP, Gaussia luciferase reporter; series mostly up to 57.5 µM; activity change, negative = inhibition: at the top concentration. Background: In qHTS, concentration-response curves come from the screen itself.
Take `COc1ccnc2[nH]cc(C(=O)C(=O)N3CCN(C(=O)c4ccccc4)C[C@@H]3C)c12`: the “activity change, negative = inhibition” value is -13.3%.

Take `COc1ccc([C@@H]2CC(=O)c3c(O)cc(O[C@@H]4O[C@H](CO)[C@@H](O)[C@H](O)[C@H]4OC4O[C@@H](C)[C@H](O)[C@@H](O)[C@H]4O)cc3O2)cc1O` (stereo not given in full): the “activity change, negative = inhibition” value is -0.678% [at 24.7 µM]. On the same count and under the same terms, the result for `O=C1NC(=O)C(=Cc2ccc3c(c2)OC(F)(F)O3)S1` reads -25%. As to `C=C1C(=O)[C@@]23[C@H](O)C[C@@H]4C(C)(C)CC[C@H](O)[C@]4(C)[C@@H]2C[C@H](O)[C@@H]1[C@H]3O`, the Potency is 8.91 µM (active).

In the case of `CC1=CC(C)CC(C)OC(=O)CC(c2ccc(O)cc2)NC(=O)C(Cc2c(Br)[nH]c3ccccc23)N(C)C(=O)C(C)NC(=O)C(C)C1` (stereo not given), the “activity change, negative = inhibition” value was -14.2%. `C[C@H]([C@@H](O)[C@@H](O)[C@@H](C)C(C)(C)C)[C@H]1CC[C@H]2C3CC[C@H]4C[C@H](OS(=O)(=O)O)[C@@H](OS(=O)(=O)O)C[C@]4(C)[C@H]3CC[C@]12C` (stereo not given in full): the “activity change, negative = inhibition” value was -10.7%. The same measure, in the same setting: the result for `COc1cc(/C=C/C(=O)c2ccc(O)cc2O)ccc1O` reads 5.2%; that for `CO[C@H]1[C@@H](O)[C@@H](C)O[C@H](O[C@H]2[C@H](Oc3cccc4c(O)c5c(=O)oc6ccc(C)c7c(=O)oc(c34)c5c67)O[C@H](C)[C@H](O)[C@@H]2O)[C@@H]1O`, -4.65%.

The next assay is described as follows: qHTS for Inhibitors of the Functional Ribonucleoprotein Complex (vRNP) of Lassa (LASV) Arenavirus: Viability assay - alamar blue signal for LASV Primary Screen (AID 1347083). Note: nearly all actives have a fitted effect of over 80% in size. The following applies: cell viability, alamar blue fluorescence (LASV minigenome counter-screen); series mostly up to 57.5 µM; activity change, negative = reduced viability: at the top concentration.
On to `Oc1ccc(C2CCN(c3ccnc4ccccc34)CC2)cc1O`, for which the Potency was 6.85 µM (active).

In the case of `COC(=O)c1ccc2c(c1)C(NC(C)=O)CCc1cc(OC)c(OC)c(OC)c1-2` (stereo not given), the “activity change, negative = reduced viability” value is -106%. For the compound `COc1ccc(C2CC(=O)c3c(O)cc(O)cc3O2)cc1O` (stereo not given), the “activity change, negative = reduced viability” value is -0.227%. Same read-out and setting: the result for `O=C(Nc1ccc(Oc2ccnc3[nH]ccc23)c(F)c1)c1cccn(-c2ccc(F)cc2)c1=O` reads -14.5%; that for `O=c1ccn([C@@H]2O[C@H](COP(=O)(O)O)[C@@H](O)[C@H]2O)c(=O)[nH]1`, -14.5%.

Take `CC(=O)O[C@@]12CO[C@@H]1C[C@H](OC1OCC(O)C(O)C1O)[C@@]1(C)C(=O)[C@H](O)C3=C(C)[C@@H](OC(=O)[C@H](O)[C@@H](NC(=O)c4ccccc4)c4ccccc4)C[C@@](O)([C@@H](OC(=O)c4ccccc4)C12)C3(C)C` (stereo not given in full): the Potency was 20 µM (active). In the case of `O=c1c(-c2ccc(O)cc2)coc2c(C3OC(CO)C(O)C(O)C3O)c(O)ccc12` (stereo not given), the “activity change, negative = reduced viability” value is 6.71%. `CC(=O)c1ccc[nH]1`: the “activity change, negative = reduced viability” value was -14.3% [at 115 µM]. Consider `CO[C@H]1O[C@@H]2O[C@@]3(C)CC[C@@H]4[C@@H](C)CC[C@@H]([C@H]1C)[C@@]24OO3`, for which the “activity change, negative = reduced viability” value is -28.7%. The same measure, in the same setting: to `CC(=O)O[C@@H]1CC[C@@]2(C)[C@H](C1)[C@H](OC(C)=O)C[C@@H]1[C@@H]2C[C@H]2[C@@H]3CN4C[C@H](C)CC[C@H]4[C@H](C)[C@H]3CC[C@@]12O` belongs 14.2% [at 24.7 µM]. As for `O=C(O)C[C@H](O)C[C@H](O)C=Cc1c(C2CC2)nc2ccccc2c1-c1ccc(F)cc1`, the Potency was 24.3 µM (active).

`COC(=O)C1C2CC3c4[nH]c5cc(OC)ccc5c4CCN3CC2CC(O)C1OC` (stereo not given): the “activity change, negative = reduced viability” value is 9.65%. Take `COc1ccnc2[nH]cc(C(=O)C(=O)N3CCN(C(=O)c4ccccc4)C[C@@H]3C)c12`: the “activity change, negative = reduced viability” value was -30.2%.

Consider `COc1ccc([C@@H]2CC(=O)c3c(O)cc(O[C@@H]4O[C@H](CO)[C@@H](O)[C@H](O)[C@H]4OC4O[C@@H](C)[C@H](O)[C@@H](O)[C@H]4O)cc3O2)cc1O` (stereo not given in full), for which the “activity change, negative = reduced viability” value was -3.6% [at 24.7 µM].

For `O=C1NC(=O)C(=Cc2ccc3c(c2)OC(F)(F)O3)S1`, the “activity change, negative = reduced viability” value is -38.9%.

Consider `C[C@H]([C@@H](O)[C@@H](O)[C@@H](C)C(C)(C)C)[C@H]1CC[C@H]2C3CC[C@H]4C[C@H](OS(=O)(=O)O)[C@@H](OS(=O)(=O)O)C[C@]4(C)[C@H]3CC[C@]12C` (stereo not given in full), for which the “activity change, negative = reduced viability” value is 12.7%. In the case of `COc1cc(/C=C/C(=O)c2ccc(O)cc2O)ccc1O`, the “activity change, negative = reduced viability” value is 2.93%.
